# Test results published in PubChem BioAssay (NCATS).
# Values without a mark were called inactive. Records with an inconclusive call do not appear. Entries that show only a call come without a potency. Activity calls are given as the source filed them. Unless noted, calls follow the shape of the dose curve; as a rule, active = well fitted curve in the direction sought with a large enough effect; inconclusive = small, poorly fitted or top-dose-only effect, or another doubt; inactive = no such curve, though single readings can be large; an effect the other way counts as inactive or inconclusive.
# What was measured:
# [1] = tested on: Zika virus NS2B-NS3 protease (linked construct); assay: Primary screen NINDS Rhodamine qHTS for Zika virus inhibitors (AID 1347160); also: nearly all actives have a fitted effect of over 55% in size
# Summary of the method: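 Kinetic fluorescence (Ex 480 nm, Em 540 nm) over 15 min with 1.5 microM Rhodamine110 peptide and 25 nM linked protease.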
# [2] = target: Calcium and integrin-binding protein 1 (Homo sapiens) (UniProt Q99828); assay: Primary qHTS for Identification of Calcium Integrin Binding Protein 1 (CIB1) Competitor (AID 1508620);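 also: GST tagged CIB1 binding a fluorescein labelled alphaIIb integrin peptide tracer; top concentration of the series differs between compounds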
# Chain of Calcium and integrin-binding protein 1 (Homo sapiens) (Q99828 whole entry, looked up): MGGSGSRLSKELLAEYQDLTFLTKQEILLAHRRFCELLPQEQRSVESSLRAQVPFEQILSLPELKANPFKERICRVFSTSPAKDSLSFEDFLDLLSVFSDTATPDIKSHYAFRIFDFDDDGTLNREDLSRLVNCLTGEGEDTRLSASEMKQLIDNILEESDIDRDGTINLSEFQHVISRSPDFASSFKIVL
# Summary of the method: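 CIB1-GST (1 uM final) and compound incubated 15 min at room temperature before adding FITC-alphaIIb peptide tracer (100 nM final). Competition for binding read by fluorescence polarization (ex 480, em 540) after another 15 min at room temperature.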
# [3] = Primary qHTS for inhibitors of nuclear receptor binding SET domain protein 2 (NSD2) in an isogenic RCH-ACV NSD2 p.E1099K mutant (9B) (AID 1645876); also: nearly all actives have a fitted effect of over 70% in size; also: potency is read from the fitted curve at half-maximal effect
# [4] = target: Glutathione peroxidase 1 (Homo sapiens) (UniProt P07203); assay: Primary qHTS Assay for Inhibitors of Recombinant Selenoprotein Glutathione Peroxidase 1 (GPX1) (AID 1845191); also: nearly all actives have a fitted effect of over 65% in size
# Chain of Glutathione peroxidase 1 (Homo sapiens) (P07203 whole entry, looked up): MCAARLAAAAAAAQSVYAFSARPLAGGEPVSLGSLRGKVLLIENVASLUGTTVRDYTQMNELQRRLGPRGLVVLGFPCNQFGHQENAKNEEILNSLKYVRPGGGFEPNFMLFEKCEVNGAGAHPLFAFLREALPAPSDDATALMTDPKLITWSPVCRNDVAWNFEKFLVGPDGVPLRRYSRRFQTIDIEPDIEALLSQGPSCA
# Summary of the method: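 10 nM GPX1 + cpd, 30 min RT; start w/ 1 mM GSH, 0.5 mM cumene hydroperoxide, 0.5 mM NADPH, 100 nM GR, 0.01% BSA; buffer 50 mM Tris-HCl pH 7.5, 2 mM EDTA, 150 mM NaCl; Fl 340/450, 0 & 15 min.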
# [5] = target: Phospholipid hydroperoxide glutathione peroxidase GPX4 (Homo sapiens) (UniProt P36969); assay: Primary qHTS Assay for Inhibitors of Recombinant Selenoprotein Glutathione Peroxidase 4 (GPX4) (AID 1845192); also: nearly all actives have a fitted effect of over 65% in size; also: potency is read from the fitted curve at half-maximal effect
# Chain of Phospholipid hydroperoxide glutathione peroxidase GPX4 (Homo sapiens) (P36969 whole entry, looked up): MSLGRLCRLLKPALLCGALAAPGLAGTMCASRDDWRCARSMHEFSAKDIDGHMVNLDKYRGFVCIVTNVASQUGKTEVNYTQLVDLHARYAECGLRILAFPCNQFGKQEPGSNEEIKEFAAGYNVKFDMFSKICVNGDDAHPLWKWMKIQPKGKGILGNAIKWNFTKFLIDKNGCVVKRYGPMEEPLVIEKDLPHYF
# Summary of the method: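 NADPH consumption, followed by fluorescence at 340/450 nm between 0 and 15 min, reports GPX4 activity via coupled glutathione reductase (100 nM). Enzyme 200 nM was pre-exposed to compound 30 min; 0.5 mM cumene hydroperoxide and 1 mM GSH served as substrates.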
# [6] = target: Luciferin 4-monooxygenase (Photinus pyralis) (UniProt P08659); assay: Primary firefly luciferase (FLuc) qHTS assay for identification of artifact compounds. (AID 1845220); details: outcome: dose series up to 54.1 µM unless noted; also: nearly all actives have a fitted effect of over 60% in size
# Summary of the method: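 Compounds sat 15 min at room temperature with 10 uM luciferin and 10 uM ATP (pH 7.6 Tris acetate). Firefly luciferase (10 nM final) was then added, and luminescence was read 5 min later. Data normalized to no-enzyme and DMSO controls were Hill-fitted.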
# [7] = tested on: Nanoluciferase (engineered Oplophorus gracilirostris luciferase); assay: Primary Nanoluciferase (NLuc) qHTS assay for identification of artifact compounds. (AID 1845222); also: potency is read from the fitted curve at half-maximal effect
# Summary of the method: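 Luminescence from secreted NLuc (filtered, 1:55-diluted S16 cell medium) read 5 min after Nano-Glo substrate; compounds preincubated 15 min, RT. Hill fits of inhibition normalized to DMSO and no-enzyme.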
# [8] = tested on: KB-3-1; assay: Cytotoxic Profiling of Annotated Libraries Using Quantitative High-Throughput Screening (AID 1296008); details: Five cell lines viability, CellTiter-Glo ATP luminescence, 48-72 h; max response: stronger effect = lower value; also: nearly all actives have a fitted effect of over 60% in size; also: potency is read from the fitted curve at half-maximal effect
# Summary of the method: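 Cytotoxicity was measured as CellTiter-Glo ATP luminescence, read after 10 min at room temperature. Compound treatment of the cells lasted 48 or 72 hr at 37 degrees Celsius in a qHTS format.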
# [9] = tested on: HeLa; assay: Primary qHTS to identify gynecologic anti-cancer compounds using libraries of approved drugs and bioactive compounds (AID 1345084); details: Gynecologic cancer cell panel viability, ATPlite luminescence, 48 h; series mostly up to 57.5 µM; also: nearly all actives have a fitted effect of over 55% in size
# Summary of the method: (§1)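 Luminescence from the ATPlite ATP-monitoring reagent indicates viable cell number; lower signal means cytotoxicity. Cells received compound 16 h after seeding and were exposed for 48 h across five concentrations.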
# [10] = tested on: JEG-3; assay: as above; details: Gynecologic cancer cell panel viability, ATPlite luminescence, 48 h; series mostly up to 57.5 µM
# Summary of the method: as §1
# [11] = tested on: OV90; assay: as above; details: Gynecologic cancer cell panel viability, ATPlite luminescence, 48 h; series mostly up to 57.5 µM
# Summary of the method: as §1
# [12] = P-glycoprotein substrates identified in KB-8-5-11 adenocarcinoma cell line, qHTS therapeutic library screen (AID 1346987); also: nearly all actives have a fitted effect of over 65% in size; also: potency is read from the fitted curve at half-maximal effect
# Summary of the method: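 KB-8-5-11: colchicine-selected sub-line of KB-3-1 over-expressing P-gp; assay medium lacked colchicine. 72 h drug exposure at 37 degree C, CellTiter-Glo.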
# [13] = Cytotoxicity counterscreen for inhibitors of SARS-CoV-2 cell entry (AID 1645845; calls by dose curve; also: nearly all actives have a fitted effect of over 50% in size)
# Summary of the method: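 48 h compound treatment (after 1 h preincubation), HEK293-ACE2 cells, 37 C/5% CO2; ATP luminescence endpoint; normalized to cell wells and media blanks.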
compound,measurement,setting,value
CCC1(O)CCC2C3CCC4=CC(=O)CCC4C3CCC21CC (stereo not given),Potency,[1],inactive
same,Potency,[2],inactive
same,Potency,[3],20.5 µM (active)
same,Potency,[4],inactive
same,Potency,[5],inactive
same,outcome,[6],inactive
same,Potency,[7],inactive
same,max response,[8],-10.9%
same,Potency,[9],inactive
same,Potency,[10],inactive
same,Potency,[11],inactive
N#Cc1ccccc1-c1cc(-c2ccccn2)cn(-c2ccccc2)c1=O,Potency,[2],inactive
same,Potency,[3],inactive
same,Potency,[4],inactive
same,Potency,[5],25.5 µM (active)
same,Potency,[7],10.7 µM (active)
same,Potency,[9],inactive
same,Potency,[10],inactive
same,Potency,[11],inactive
C=C1[C@@H](O)[C@]2(O)OC[C@]34C2[C@]2(C)C(C[C@H]3OC(=O)[C@H](O)[C@@]14O)C(C)=CC(=O)[C@H]2O (stereo not given in full),Potency,[12],inactive
same,Potency,[1],inactive
same,Potency,[3],4.47 µM (active)
same,Potency,[4],inactive
same,Potency,[5],inactive
same,outcome,[6],inactive [at 25.7 µM]
same,Potency,[7],inactive
same,Potency,[9],inactive
same,Potency,[10],inactive
same,Potency,[11],inactive
NNC(=O)c1nn(Cc2ccc(Cl)cc2Cl)c2ccccc12,Potency,[12],inactive
same,Potency,[1],inactive
same,Potency,[2],inactive
same,Potency,[4],inactive
same,Potency,[5],inactive
same,outcome,[6],inactive
same,Potency,[7],inactive
same,Potency,[9],inactive
same,Potency,[10],inactive
same,Potency,[11],inactive
C/C=C(\C)C(=O)O[C@@H]1[C@@H](C)[C@]2(O)C3C=C(C)C(=O)[C@@]3(O)CC(CO)=C[C@H]2C2C(C)(C)[C@@]21OC(=O)C(C)CC (stereo not given in full),Potency,[12],inactive
same,Potency,[2],inactive
same,Potency,[4],inactive
same,Potency,[5],inactive
same,outcome,[6],inactive
same,Potency,[7],inactive
same,Potency,[9],inactive
same,Potency,[11],inactive
CCCCCn1cc(C(=O)C2C(C)(C)C2(C)C)c2ccccc21,Potency,[12],inactive
same,Potency,[1],inactive
same,Potency,[3],inactive
same,Potency,[4],inactive
same,Potency,[5],inactive
same,outcome,[6],inactive
same,Potency,[7],inactive
same,max response,[8],5.27%
same,Potency,[9],inactive
same,Potency,[10],inactive
same,Potency,[11],inactive
C/C(=C\c1csc(C)n1)[C@@H]1C[C@@H]2O[C@@H]2CCC[C@H](C)[C@H](O)[C@@H](C)C(=O)C(C)(C)[C@@H](O)CC(=O)O1,Potency,[12],0.0058 µM (active)
same,Potency,[1],inactive
same,Potency,[2],inactive
same,Potency,[13],inactive
same,Potency,[3],0.0372 µM (active)
same,Potency,[4],inactive
same,Potency,[5],inactive
same,outcome,[6],inactive
same,Potency,[7],inactive
same,Potency,[8],0.0082 µM (active)
same,Potency,[10],inactive
same,Potency,[11],inactive
CCOC(=O)c1ccnc2cc(C(OCCN3CCCCC3)c3ccccc3Cl)sc12 (stereo not given),Potency,[12],inactive
same,Potency,[1],inactive
same,Potency,[2],inactive
same,Potency,[3],23 µM (active)
same,Potency,[4],inactive
same,Potency,[5],inactive
same,outcome,[6],inactive
same,Potency,[7],inactive
same,max response,[8],5.4%
Cc1sc2c(c1C)C(c1ccc(Cl)cc1)=N[C@@H](CC(=O)Nc1ccc(O)cc1)c1nnc(C)n1-2,Potency,[2],inactive
same,Potency,[3],0.0615 µM (active)
same,Potency,[4],inactive
same,Potency,[5],inactive
same,outcome,[6],inactive [at 11.6 µM]
same,"activity, negative = inhibition",[7],-3.15% [at 11.6 µM]
same,"activity change, negative = cytotoxicity",[10],-12.8% [at 11.6 µM]
CC(C)OC(=O)c1ccnc2cc(C(OCCN3CCCCC3)c3ccccc3Cl)sc12 (stereo not given),Potency,[12],20.6 µM (active)
same,Potency,[1],inactive
same,Potency,[2],inactive
same,Potency,[3],14.5 µM (active)
same,Potency,[4],inactive
same,Potency,[5],inactive
same,outcome,[6],inactive
same,Potency,[7],inactive
same,Potency,[9],inactive
same,Potency,[10],inactive
CCCCn1cc(C(=O)c2cccc3ccccc23)c2ccccc21,Potency,[12],inactive
same,Potency,[3],inactive
same,Potency,[4],inactive
same,Potency,[5],inactive
same,outcome,[6],inactive
same,Potency,[7],inactive
same,max response,[8],-16.1%
same,Potency,[9],inactive
same,Potency,[10],inactive
same,Potency,[11],inactive
COc1ccc(CC2C(=O)NC(C)C(=O)N(C)C3Cc4ccc(cc4)Oc4cc(ccc4OC4OC(CO)C(O)C(O)C4O)CC(C(=O)NC(C)C(=O)NC(CCC(=O)O)C(=O)N2C)N(C)C3=O)cc1 (stereo not given),"activity change, negative = cytotoxicity",[12],-22.7% [at 9.29 µM]
same,Potency,[1],inactive
same,Potency,[2],inactive
same,Potency,[3],5.48 µM (active)
same,Potency,[4],inactive
same,Potency,[5],inactive
same,"activity change, negative = inhibition",[6],-19.1% [at 11.6 µM]
same,"activity, negative = inhibition",[7],-15.7% [at 11.6 µM]
same,max response,[8],-29.6%
same,"activity change, negative = cytotoxicity",[9],-13.7% [at 11.6 µM]
same,"activity change, negative = cytotoxicity",[10],-7.62% [at 11.6 µM]
same,"activity change, negative = cytotoxicity",[11],-30.8% [at 11.6 µM]
C/C=C(/C)C(=O)O[C@H]1[C@@H]2[C@H](C)C(=O)O[C@@H]2C[C@@H](C)[C@@H]2C=CC(=O)[C@]21C,Potency,[1],inactive
same,Potency,[2],inactive
same,Potency,[3],12.7 µM (active)
same,Potency,[4],inactive
same,Potency,[5],inactive
same,outcome,[6],inactive
same,Potency,[7],inactive
same,Potency,[10],inactive
Cc1cccc(NC(=O)c2ccc(C(F)(F)F)cc2C(=O)O)n1,Potency,[12],inactive
same,Potency,[1],inactive
same,Potency,[2],inactive
same,Potency,[3],inactive
same,Potency,[4],inactive
same,Potency,[5],inactive
same,Potency,[7],inactive
same,Potency,[11],inactive
C/C1=C/[C@@H](C)C/C=C/[C@H]2[C@@H]3O[C@]3(C)[C@@H](C)[C@H]3[C@H](Cc4c[nH]c5ccccc45)NC(=O)[C@]32C(=O)/C=C\C(=O)[C@@H]1O,Potency,[1],inactive
same,Potency,[2],inactive
same,Potency,[3],3.99 µM (active)
same,Potency,[4],inactive
same,Potency,[5],inactive
same,outcome,[6],inactive
same,Potency,[7],inactive
same,Potency,[8],7.96 µM (active)
same,Potency,[9],inactive
same,Potency,[10],inactive
same,Potency,[11],inactive
